# Source: PubChem BioAssay (Tox21)
# Several values for one entry are separate records, joined by “and”; a condition that tells them apart may be missing. Equal values may be shown once. Results filed as inconclusive are left out. A call without a number means that no potency is given here. Unmarked numbers belong to inactive results. Activity calls are given as the source filed them. The call rests on the fitted dose curve; in most records, active means well fitted inhibition curve with a large enough effect in the signal ratio in the repeat runs (not every such curve was filed as active); inconclusive means weak or mixed curves, or effect the other way; inactive means no such curve, though single readings can be large or run the other way; the % refers to the signal ratio.
# Biological target: Glucocorticoid receptor (Homo sapiens) (UniProt P04150)
# Test: qHTS assay to identify small molecule antagonists of the glucocorticoid receptor (GR) signaling pathway (AID 720692)
# Settings: GR-bla HeLa, beta-lactamase FRET ratio, dexamethasone-stimulated, 18 h; series mostly up to 58.5 µM; activity change, negative = inhibition: at the top concentration
# Outline: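 Tox21 10K library screened in concentration-response for blockade of dexamethasone (5 nM final)-induced GRE-bla reporter activity in HeLa cells; 18 h treatment, fluorescence read.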
# Potency means the concentration at half of the fitted maximal effect.
# Chain of Glucocorticoid receptor (Homo sapiens) (P04150 whole entry, looked up): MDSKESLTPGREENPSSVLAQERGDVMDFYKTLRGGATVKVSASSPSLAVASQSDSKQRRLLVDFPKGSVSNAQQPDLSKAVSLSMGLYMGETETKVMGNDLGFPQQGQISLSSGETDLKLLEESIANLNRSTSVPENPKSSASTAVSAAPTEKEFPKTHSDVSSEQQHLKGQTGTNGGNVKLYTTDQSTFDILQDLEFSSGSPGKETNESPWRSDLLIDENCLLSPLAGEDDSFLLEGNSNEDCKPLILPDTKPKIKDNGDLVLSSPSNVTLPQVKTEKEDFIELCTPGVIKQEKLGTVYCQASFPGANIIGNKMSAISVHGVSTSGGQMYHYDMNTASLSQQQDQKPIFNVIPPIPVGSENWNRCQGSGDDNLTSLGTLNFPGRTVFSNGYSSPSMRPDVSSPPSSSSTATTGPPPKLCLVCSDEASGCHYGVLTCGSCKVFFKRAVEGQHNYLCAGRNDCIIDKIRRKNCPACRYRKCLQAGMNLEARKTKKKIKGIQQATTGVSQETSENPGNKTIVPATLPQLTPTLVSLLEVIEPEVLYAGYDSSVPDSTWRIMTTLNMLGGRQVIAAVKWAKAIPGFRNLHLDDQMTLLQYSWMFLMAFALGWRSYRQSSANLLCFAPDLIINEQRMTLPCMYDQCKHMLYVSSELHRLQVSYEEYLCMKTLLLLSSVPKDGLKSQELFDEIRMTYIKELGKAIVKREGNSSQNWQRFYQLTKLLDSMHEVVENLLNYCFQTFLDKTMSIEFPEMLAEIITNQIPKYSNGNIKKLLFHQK
Compound,"activity change, negative = inhibition [%]",Potency
COP(=O)(OC)C(O)C(Cl)(Cl)Cl (centres undefined),-17.9,
Cc1cc(Cl)ccc1OCC(=O)O,,inactive
O=C(O)COc1ccc(Cl)cc1Cl,,inactive
O=C(O)C(Cl)Cl,,inactive
O=c1nc(O)n(Cl)c(=O)n1Cl,,inactive
CCC(=O)C(CC(C)N(C)C)(c1ccccc1)c1ccccc1 (centres undefined),,inactive
CC(Cl)(Cl)C(=O)O,,inactive
Nc1ccc(Cl)cc1,,inactive
O=C(O)CCl,,inactive
CC[N+](CC)(CC)CC,,inactive
O=C(O)c1nc(Cl)ccc1Cl,,inactive
Cc1cc(Cl)ccc1N,,inactive
CCCCCCCCCCn1cc[n+](C)c1,,15.6 µM (active) and 39.1 µM (active)
COc1ccc(N)cc1,,inactive
Nc1ccccc1,,inactive
O=c1[nH]c(=O)n(Cl)c(=O)n1Cl,,inactive
O=P1(N(CCCl)CCCl)NCCCO1 (centres undefined),,inactive
C1CCC(NC2CCCCC2)CC1,,inactive
CCCn1cc[n+](C)c1,,inactive
